According to PubChem BioAssay AID1159580 (chemical genetic matrix, 2015):
Screen size: about 5,500 compounds; about 2,000 (36%) were called active. About 18% were inconclusive and are not listed. No stated cut-off is given here; in the data, active means normalized growth mostly below about 0.91 (no sharp cut-off); inconclusive means no clear call, values can overlap the other calls; inactive means mostly above about 0.92. This is one part of the list.

Experiment: chemical genetic growth profiling, strain panel (AID 1159580);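 further: tested at 20 µM; growth read once vehicle control cultures reached saturation at 30 °C; 1 = growth at the plate median or of vehicle wells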
Details: growth OD

Measured: normalized growth

CC1=C(C(=O)O)N2C(=O)[C@@H](NC(=O)[C@H](N)C3=CCC=CC3)C2SC1 (some centres not stated)
inactive: S. cerevisiae deletion strains, locus YJR066W, strain TOR1, stronger effect = lower value 0.974 | S. cerevisiae deletion strains, locus YKL009W, strain mrt4, stronger effect = lower value 1 | S. cerevisiae deletion strains, locus YKL068W, stronger effect = lower value 0.979 | S. cerevisiae deletion strains, locus YKL085W, strain MDH1 (second series), stronger effect = lower value 0.978 | S. cerevisiae deletion strains, locus YKL085W, strain MDH1, stronger effect = lower value 0.978 | S. cerevisiae deletion strains, locus YKL160W, strain elf1, stronger effect = lower value 1 | S. cerevisiae deletion strains, locus YKR001C, strain vps1, stronger effect = lower value 0.994 | S. cerevisiae deletion strains, locus YKR026C, strain gcn3, stronger effect = lower value 1.02 | S. cerevisiae deletion strains, locus YKR091W, strain srl3, stronger effect = lower value 1.01 | S. cerevisiae deletion strains, locus YLL001W, strain dnm1, stronger effect = lower value 0.998 | S. cerevisiae deletion strains, locus YLL026W, stronger effect = lower value 1.02 | S. cerevisiae deletion strains, locus YLL041C, strain sdh2, stronger effect = lower value 1.02 | S. cerevisiae deletion strains, locus YLR027C, strain aat2, stronger effect = lower value 1.02 | S. cerevisiae deletion strains, locus YLR039C, strain RIC1, stronger effect = lower value 0.983 | S. cerevisiae deletion strains, locus YLR058C, strain SHM2, stronger effect = lower value 0.974 | S. cerevisiae deletion strains, locus YLR102C, strain apc9, stronger effect = lower value 1 | S. cerevisiae deletion strains, locus YLR113W, strain HOG1, stronger effect = lower value 0.968 | S. cerevisiae deletion strains, locus YLR221C, strain rsa3, stronger effect = lower value 1.02 | S. cerevisiae deletion strains, locus YLR258W, strain gsy2, stronger effect = lower value 1.03 | S. cerevisiae deletion strains, locus YLR262C, strain YPT6 (second series), stronger effect = lower value 1.04 | S. cerevisiae deletion strains, locus YLR262C, strain YPT6, stronger effect = lower value 0.924 | S. cerevisiae deletion strains, locus YLR268W, strain sec22, stronger effect = lower value 1 | S. cerevisiae deletion strains, locus YLR320W, strain mms22, stronger effect = lower value 1.01 | S. cerevisiae deletion strains, locus YLR330W, strain CHS5, stronger effect = lower value 0.986 | S. cerevisiae deletion strains, locus YLR342W, strain FKS1 (second series), stronger effect = lower value 1.03 | S. cerevisiae deletion strains, locus YLR342W, strain FKS1, stronger effect = lower value 1.01 | S. cerevisiae deletion strains, locus YLR357W, strain rsc2, stronger effect = lower value 1.04 | S. cerevisiae deletion strains, locus YLR370C, strain arc18, stronger effect = lower value 1.03 | S. cerevisiae deletion strains, locus YLR371W, strain rom2, stronger effect = lower value 0.999 | S. cerevisiae deletion strains, locus YLR384C, strain iki3, stronger effect = lower value 1.02 | S. cerevisiae deletion strains, locus YLR418C, strain cdc73, stronger effect = lower value 1.01 | S. cerevisiae deletion strains, locus YML016C, strain PPZ1, stronger effect = lower value 0.986 | S. cerevisiae deletion strains, locus YML032C, strain rad52, stronger effect = lower value 0.995 | S. cerevisiae deletion strains, locus YML120C, strain ndi1, stronger effect = lower value 1.02 | S. cerevisiae deletion strains, locus YML124C, strain tub3, stronger effect = lower value 0.995 | S. cerevisiae deletion strains, locus YMR058W, strain fet3, stronger effect = lower value 1.02 | S. cerevisiae deletion strains, locus YMR078C, strain ctf18, stronger effect = lower value 0.994 | S. cerevisiae deletion strains, locus YMR125W, strain sto1, stronger effect = lower value 0.996 | S. cerevisiae deletion strains, locus YMR129W, stronger effect = lower value 1.02 | S. cerevisiae deletion strains, locus YMR205C, strain PFK2, stronger effect = lower value 1.04 | S. cerevisiae deletion strains, locus YMR223W, strain ubp8, stronger effect = lower value 1.01 | S. cerevisiae deletion strains, locus YMR231W, strain pep5, stronger effect = lower value 1 | S. cerevisiae deletion strains, locus YMR263W, strain SAP30, stronger effect = lower value 1 | S. cerevisiae deletion strains, locus YMR307W, strain GAS1, stronger effect = lower value 0.933 | S. cerevisiae deletion strains, locus YNL067W, strain RPL9B, stronger effect = lower value 1.02 | S. cerevisiae deletion strains, locus YNL071W, strain lat1, stronger effect = lower value 1.02 | S. cerevisiae deletion strains, locus YNL153C, strain GIM3, stronger effect = lower value 1.02 | S. cerevisiae deletion strains, locus YNL183C, strain NPR1, stronger effect = lower value 0.933 | S. cerevisiae deletion strains, locus YNL209W, strain ssb2, stronger effect = lower value 1.03 | S. cerevisiae deletion strains, locus YNL233W, strain BNI4, stronger effect = lower value 1.03 | S. cerevisiae deletion strains, locus YNL248C, strain rpa49, stronger effect = lower value 1.05 | S. cerevisiae deletion strains, locus YNL250W, strain rad50, stronger effect = lower value 1 | S. cerevisiae deletion strains, locus YNL271C, strain bni1, stronger effect = lower value 1 | S. cerevisiae deletion strains, locus YNL298W, strain CLA4, stronger effect = lower value 0.999 | S. cerevisiae deletion strains, locus YNL307C, strain MCK1, stronger effect = lower value 0.995 | S. cerevisiae deletion strains, locus YNL322C, strain KRE1 (second series), stronger effect = lower value 1.01 | S. cerevisiae deletion strains, locus YNR049C, strain mso1, stronger effect = lower value 1.02 | S. cerevisiae deletion strains, locus YNR052C, strain pop2, stronger effect = lower value 0.996 | S. cerevisiae deletion strains, locus YOL012C, strain htz1 0.951 | S. cerevisiae deletion strains, locus YOL147C, strain pex11, stronger effect = lower value 0.997 | S. cerevisiae deletion strains, locus YOR001W, strain rrp6, stronger effect = lower value 1.02 | S. cerevisiae deletion strains, locus YOR061W, strain CKA2, stronger effect = lower value 0.968 | S. cerevisiae deletion strains, locus YOR069W, strain VPS5, stronger effect = lower value 0.976 | S. cerevisiae deletion strains, locus YOR070C, strain gyp1, stronger effect = lower value 1.02 | S. cerevisiae deletion strains, locus YOR080W, strain dia2, stronger effect = lower value 1.03 | S. cerevisiae deletion strains, locus YOR083W, strain WHI5, stronger effect = lower value 0.993 | S. cerevisiae deletion strains, locus YOR106W, strain vam3, stronger effect = lower value 1.04 | S. cerevisiae deletion strains, locus YOR136W, strain idh2, stronger effect = lower value 0.984 | S. cerevisiae deletion strains, locus YOR144C, strain elg1, stronger effect = lower value 0.995 | S. cerevisiae deletion strains, locus YOR184W, strain ser1, stronger effect = lower value 0.992 | S. cerevisiae deletion strains, locus YOR231W, strain MKK1, stronger effect = lower value 0.979 | S. cerevisiae deletion strains, locus YOR265W, strain rbl2, stronger effect = lower value 1.02 | S. cerevisiae deletion strains, locus YOR270C, strain vph1, stronger effect = lower value 1.07 | S. cerevisiae deletion strains, locus YOR290C, strain snf2, stronger effect = lower value 1.02 | S. cerevisiae deletion strains, locus YOR316C, strain cot1, stronger effect = lower value 0.991 | S. cerevisiae deletion strains, locus YPL051W, strain arl3, stronger effect = lower value 1.01 | S. cerevisiae deletion strains, locus YPL078C, strain atp4, stronger effect = lower value 1.02 | S. cerevisiae deletion strains, locus YPL106C, strain sse1, stronger effect = lower value 1.03 | S. cerevisiae deletion strains, locus YPL240C, strain hsp82, stronger effect = lower value 1.01 | S. cerevisiae deletion strains, locus YPL241C, strain CIN2, stronger effect = lower value 0.989 | S. cerevisiae deletion strains, locus YPL256C, strain CLN2, stronger effect = lower value 0.956 | S. cerevisiae deletion strains, locus YPR119W, strain clb2, stronger effect = lower value 0.995 | S. cerevisiae deletion strains, locus YPR141C, strain kar3, stronger effect = lower value 0.988 | S. cerevisiae deletion strains, locus YPR163C, strain tif3, stronger effect = lower value 0.995 | S. cerevisiae deletion strains, locus YPR167C, strain met16, stronger effect = lower value 0.998 | S. cerevisiae deletion strains, strain wtn01, stronger effect = lower value 1.04 | S. cerevisiae strains, strain wild type, stronger effect = lower value 0.985
